HT1080 IDH1KD tx: kills HT-1080 cells with IDH1 knockdown; 360,000 tested, 2% active; HT-1080 IDH1 knockdown viability, ATP luminescence, 48 h; Potency, µM (highest dose often 46.1 µM), usual class: cytotoxic; AID 686971
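Viability of IDH1-knockdown HT-1080 fibrosarcoma cells was assessed by CellTiter-Glo after 48 h at 37 °C with titrated compound; concentration-effect curves were classified by fit quality and response size.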
KB-V1 cytotox: KB-V1 MDR subline cytotoxicity. KB-V1 MDR cells viability, CellTiter-Glo, 72 h. 400,000 tested, 3.4% active. AID 1347076. Potency, µM (series often up to 46.1 µM), most hits filed as cytotoxic; also: nearly all actives have a fitted effect of over 60% in size
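Cytotoxicity via CellTiter-Glo luminescence after 72 h compound exposure at 37 degrees C. Cells: drug-selected KB-V1 line, DMEM phenol-red free plus 10% FBS. Compounds tested at multiple concentrations; normalized data fitted to concentration-effect curves.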
HT1080NT lethal: kills 2HG-producing HT-1080-NT fibrosarcoma cells | HT-1080-NT fibrosarcoma viability, CellTiter-Glo ATP luminescence, 48 h | Potency, µM (top dose mostly 46.1 µM), usual class: cytotoxic | 360,000 tested, 1.6% active;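 also: NT is the 2HG producing partner of a matched IDH1 knockdown line; nearly all actives have a fitted effect of over 55% in size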
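Compounds were tested in concentration-response format on HT-1080-NT cells for 48 hours at 37 degrees C. Cell viability came from CellTiter-Glo luminescence; curves were classified by r2, response magnitude and activity.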
KB-3-1 tox: kills parental KB-3-1 adenocarcinoma cells; AID 1347075; 400,000 tested, 1.4% active; KB-3-1 viability, CellTiter-Glo ATP luminescence, 72 h; Potency, µM (highest dose often 46.1 µM), most hits filed as cytotoxic; also: nearly all actives have a fitted effect of over 60% in size
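Cells are dispensed, compounds pinned in, plates held at 37 °C for 72 h, then CellTiter-Glo is added and luminescence read after 10 minutes. Cell line: parental KB-3-1 in phenol-red-free DMEM, 10% FBS.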
IL-1B inflam inh: inflammasome signaling inhibition, IL-1 beta readout; THP-1 LPS/ATP IL-1B secretion, AlphaLISA, 16 h; active compounds read low; activity change, % at 57.5 µM; 360,000 tested, 4.7% active; in the data active = activity change below about -50%; inconclusive = mostly about -30% to -49%
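THP-1 cells pretreated 1 hr with compounds (up to 57.5 uM final), then stimulated with LPS (250 ng/mL final) plus ATP (1.25 mM final); secreted IL-1B measured by AlphaLISA after 16 hr, decreased signal indicating inhibition.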
Each line names hits and unclear results; the compound was inactive in the other large screens. A selection: hits, their analogues and other compounds. The true share with any hit is near 8.8%. Unless noted, calls follow the shape of the dose curve; as a rule, active = well fitted curve in the direction sought with a large enough effect; inconclusive = small, poorly fitted or top-dose-only effect, or another doubt; inactive = no such curve, though single readings can be large; an effect the other way counts as inactive or inconclusive.

COc1cccc(OC)c1C(=O)OCC(=O)NCC1CCCCC1	none
C=CC[C@@H](CC(=O)N[C@@H](CO)Cc1ccccc1)C(=O)N[C@@H](COC(=O)[C@@H](CC=C)CC(=O)OC(C)(C)C)Cc1c[nH]c2ccccc12	none
COc1ccc(S(=O)(=O)NCC2CCCN(Cc3cn(C)nc3C)C2)cc1 (stereo not drawn)	none
NC(=O)C1CCN(CC(=O)Nc2ccccc2Sc2ccccc2)CC1	KB-V1 cytotox 20.6µM
O=C(/C=C/c1ccc(Cl)cc1)Nc1cccc([S+](=O)([O-])Nc2ccccc2F)c1	none (no result: HT1080 IDH1KD tx, HT1080NT lethal, IL-1B inflam inh)
CC/C(=N\NC(=O)CCC(=O)NCc1ccccc1)c1ccc(O)cc1	KB-3-1 tox 3.3µM
Cc1cc2cc(CN(Cc3cccs3)C(c3nnnn3C(C)(C)C)C(C)C)c3nnnn3c2cc1C (stereo not drawn)	KB-V1 cytotox 1.8µM
O=[N+]([O-])c1ccccc1-c1cc(-c2cc(Cl)ccc2O)n[nH]1	KB-V1 cytotox inconclusive, IL-1B inflam inh -101.1
Cc1cc(NC(=O)C2CCCC2)n(-c2nc3ccccc3[nH]2)n1	HT1080 IDH1KD tx 4µM, HT1080NT lethal 7.9µM
COc1ccccc1N=c1oc2cc(O)ccc2cc1C(=O)NCC1CCCO1 (stereo not drawn)	none
c1ccc(-c2ccccc2OCCCN2CCOCC2)cc1	none
CCN(CC)CCCNC(=O)c1ccc2c(c1)sc1nc(-c3ccc(C)cc3)cn12	KB-V1 cytotox inconclusive, KB-3-1 tox 16.4µM (no result: HT1080 IDH1KD tx, HT1080NT lethal, IL-1B inflam inh)
O=C(CN1CCN(S(=O)(=O)c2cc(Br)ccc2Br)CC1)NCc1ccccc1Cl	KB-V1 cytotox 3.7µM
CN(Cc1ccc2nsnc2c1)C(=O)C1CCC(=O)N(CCc2ccccc2)C1 (stereo not drawn)	KB-V1 cytotox inconclusive
CN(CCO)c1ccc(C=NNc2ccc([N+](=O)[O-])cc2S(=O)(=O)Nc2ccccc2C(=O)O)cc1	KB-V1 cytotox inconclusive, KB-3-1 tox inconclusive
O=C(c1ccc2c3n(nc2c1)-c1ccc(Cl)cc1CO3)N1CCOCC1	KB-V1 cytotox inconclusive, HT1080NT lethal inconclusive
NC(=NCCc1ccccc1)NS(=O)(=O)c1cccs1	none
CC(C)CCSc1nc(N2CCOCC2)c2c(c1C#N)CC(C)(C)OC2	HT1080 IDH1KD tx inconclusive, KB-V1 cytotox 8.2µM, HT1080NT lethal inconclusive
CCCn1c(SC(C)C(=O)NC2CCCC2)n[nH]c1=O (stereo not drawn)	none
OCC1OC(n2cnc3c(NCCc4ccccc4)ncnc32)C(O)C1O (stereo not drawn)	HT1080 IDH1KD tx inconclusive, KB-V1 cytotox inconclusive, HT1080NT lethal 2.1µM
COc1ccc(CC(=O)Nc2nc3ccccc3s2)cc1S(=O)(=O)N1CCOCC1	none
COc1cc(C2=NC(CO)(CO)CO2)cc(OC)c1OC	IL-1B inflam inh -72
C=C[C@@]1(C)C[C@H](OC(=O)CSC(C)(C)CNC(=O)[C@@H](N)C(C)C)[C@@]2(C)C(C)CC[C@@]3(CCC(=O)[C@@H]32)[C@H](C)[C@H]1O (stereo partly drawn)	KB-V1 cytotox inconclusive (no result: HT1080 IDH1KD tx, HT1080NT lethal, IL-1B inflam inh)
Cc1noc(C)c1CSCC(=O)N1CCN(c2ccc(F)cc2)CC1	KB-V1 cytotox 2.9µM, KB-3-1 tox inconclusive
Clc1ccc(Nc2c3c(nc4ncnn24)CCC3)cc1	KB-V1 cytotox 7.31µM
COc1ccccc1CNCC(O)(c1ccc(F)cc1)c1ccc(F)cc1	none
COc1ccc(NS(=O)(=O)c2cc(NC(=O)/C=C/c3ccccc3OC)ccc2N2CCCCC2)cc1	KB-V1 cytotox 5.2µM
Cc1ccc(CCNC(=O)c2sc3nc4n(c(=O)c3c2C)CCCC4)cc1	none (no result: HT1080 IDH1KD tx, HT1080NT lethal, IL-1B inflam inh)
CCN(CC)c1ccc(-c2nn3c(-c4n[nH]c5c4CCC5)nnc3s2)cc1	HT1080 IDH1KD tx 2.3µM, KB-V1 cytotox inconclusive, HT1080NT lethal 1.5µM, KB-3-1 tox inconclusive
C(#CCN1CCCC1)CC(c1ccccc1)c1ccccc1	HT1080 IDH1KD tx inconclusive, KB-V1 cytotox inconclusive, HT1080NT lethal inconclusive, IL-1B inflam inh -64
NC(=S)NN=C1c2cc(Cl)ccc2-c2c1cc(Cl)cc2[N+](=O)[O-]	KB-V1 cytotox 15µM, KB-3-1 tox 6.5µM
COc1ccc(CN2C(=O)CCC2(C)C(=O)NC2CCCCC2)c(OC)c1 (stereo not drawn)	KB-V1 cytotox 21µM
CCCS(=O)(=O)NC(=O)C1(C)CCN(C(=O)c2cccc(OC(F)(F)F)c2)C1 (stereo not drawn)	none
COCCNC(=O)CN1C(=O)NC(c2ccccc2)(c2ccccc2)C1=O	none
COc1cccc(C2c3[nH]c4ccccc4c3C[C@H]3C(=O)N(C4CCN(Cc5ccccc5)CC4)CC(=O)N23)c1 (stereo partly drawn)	HT1080 IDH1KD tx inconclusive, KB-V1 cytotox inconclusive, HT1080NT lethal inconclusive, KB-3-1 tox inconclusive, IL-1B inflam inh -58
COc1cccc(N2CCN(C(=O)c3ccc(CS(=O)Cc4ccc(Cl)cc4)o3)CC2)c1 (stereo not drawn)	KB-V1 cytotox 16µM
O=C(N/N=C/C(Br)=C/c1ccccc1)c1n[nH]c2c1CCC2	HT1080 IDH1KD tx 7.9µM, HT1080NT lethal inconclusive
CC(=O)N(C(C)=O)N1C(=O)C2C3c4ccccc4C(c4ccccc43)C2C1=O (stereo not drawn)	HT1080 IDH1KD tx 13µM, KB-V1 cytotox inconclusive, HT1080NT lethal 21µM
CCCc1nc(SCC(=O)c2ccc(OC)cc2)c2ccccc2n1	IL-1B inflam inh -90
Cc1c(C(=O)OCC(=O)NCCN2C(=O)CSC2=O)oc2c1ccc1ccccc12	KB-V1 cytotox 23.1µM
COc1ccc2cc(C3CC(c4ccco4)=NN3S(=O)(=O)c3ccccc3)c(Cl)nc2c1 (stereo not drawn)	KB-V1 cytotox 15µM, IL-1B inflam inh inconclusive
C/C(=N\NC(=O)c1nn(C)c(C)c1Br)c1ccc(NC(=O)c2ccccc2F)cc1	KB-V1 cytotox inconclusive
Nc1nc2ccccc2n1/N=C/c1cccnc1	none
CCOC(=O)c1csc(NC(=O)c2ccc(S(=O)(=O)N(C)C)cc2)n1	KB-V1 cytotox 21µM

Bioassay records: PubChem, National Center for Advancing Translational Sciences (NCATS)
